We go through ten compounds from PubChem BioAssay (NCI).

The nature of experiment [1]: NCI Yeast Anticancer Drug Screen. Data for the rad50 strain (AID 155).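 Further: 0% = growth of vehicle-only cultures of the same strain.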 To be noted: S. cerevisiae rad50 strain growth inhibition, hits give high values. The method, boiled down: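 Genetically altered yeast (DNA repair pathway); compound treatment; growth inhibition vs vehicle ctrl.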
Experiment [2] can be described thus: NCI Yeast Anticancer Drug Screen. Data for the mec2-1 strain (AID 157). Conditions: S. cerevisiae mec2-1 strain, hits give high values. The method, boiled down: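 Cells of the genetically defined mec2-1 yeast strain are incubated with test compound. Inhibition of growth is calculated against vehicle-treated controls.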
Experiment [3] in a line: NCI Yeast Anticancer Drug Screen. Data for the sgs1 mgt1 strain (AID 161).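 Further: 0% = growth of cultures given vehicle only.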 To be noted: S. cerevisiae sgs1 mgt1 strain, hits give high values. In a few lines: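 Read-out: growth inhibition vs vehicle controls. Cells: mutant yeast strain deficient in DNA damage repair.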
A short description of experiment [4]: NCI Yeast Anticancer Drug Screen. Data for the cln2 rad14 strain (AID 165).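 Further: 0% = growth equal to vehicle treated cultures.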 To be noted: S. cerevisiae cln2 rad14 strain, hits give high values. In a few lines:
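The screen exposed genetically defined yeast (cln2 rad14) to test compounds and scored growth inhibition relative to vehicle-treated controls.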

Experiment [5] in a line: NCI Yeast Anticancer Drug Screen. Data for the bub3 strain (AID 167). To be noted: S. cerevisiae bub3 mutant strain, hits give high values. The method, boiled down:
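Yeast carrying a defined mutation is treated with each compound, and growth is compared with that of vehicle-exposed cells to give inhibition.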

The nature of experiment [6]: NCI Yeast Anticancer Drug Screen. Data for the mlh1 rad18 strain (AID 175). To be noted: S. cerevisiae mlh1 rad18 strain growth inhibition, hits give high values. The method, boiled down: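 Compound-treated yeast growth, normalised to vehicle controls. Strain bears defined DNA repair mutations.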
[7] abbreviates: at 5.0 µM (retest, dose inferred, filed as 0.5).
Setting [8] is: at 50.0 µM (retest, dose inferred, filed as 5.0).

The structures appear in SMILES notation. The panel holds about 79,000 compounds, 15% with a hit somewhere; the sample as a whole holds those more often. Unmarked numbers belong to inactive results. Calls of active or inactive are those of the source. No stated cut-off is given here; in the data, active means growth inhibition above about 70%; inactive means the rest.

For the compound `CN(C)c1nc(=NCc2ccco2)ss1`, the growth inhibition in experiment [1] (setting [7]) was 12%; in experiment [1] (setting [8]) it was 51%; in experiment [1] (at 50.0 µM), 1.8%; in experiment [2] (setting [7]) it was 17%; in experiment [2] (setting [8]), 53%; in experiment [2] (at 50.0 µM) it was 2.3%. The growth inhibition in experiment [3] (setting [7]) was 25%; in experiment [3] (setting [8]) it was 80% (active); in experiment [3] (at 50.0 µM), 17.9%; in experiment [4] (setting [7]) it was 13%; in experiment [4] (setting [8]), 32%; in experiment [4] (at 50.0 µM), 5.2%. Also, the growth inhibition was 32% in experiment [5] (setting [7]); 76% (active) in experiment [5] (setting [8]); -53% in experiment [5] (at 50.0 µM); 29% in experiment [6] (setting [7]); 74% (active) in experiment [6] (setting [8]); 9.8% in experiment [6] (at 50.0 µM).

Regarding `CCCOC(=O)CSC#N`, the growth inhibition in experiment [1] (setting [7]) was 39%; in experiment [1] (setting [8]), 97% (active); in experiment [1] (at 50.0 µM), 97.9% (active); in experiment [2] (setting [7]), 33%; in experiment [2] (setting [8]), 98% (active); in experiment [2] (at 50.0 µM), 98% (active). The growth inhibition in experiment [3] (setting [7]) is 56%; in experiment [3] (setting [8]), 98% (active); in experiment [3] (at 50.0 µM) it was 98.2% (active); in experiment [4] (setting [7]), 28%; in experiment [4] (setting [8]), 95% (active); in experiment [4] (at 50.0 µM), 97.8% (active). Further, the growth inhibition is 33% in experiment [5] (setting [7]); 98% (active) in experiment [5] (setting [8]); 97.8% (active) in experiment [5] (at 50.0 µM); 41% in experiment [6] (setting [7]); 98% (active) in experiment [6] (setting [8]); 98% (active) in experiment [6] (at 50.0 µM).

As to `Nc1nc(-c2ccc3c(c2)Sc2ccccc2O3)cs1`, the growth inhibition in experiment [1] (setting [7]) was 18%; in experiment [1] (setting [8]) it was 99% (active); in experiment [1] (at 50.0 µM), 67.6%; in experiment [2] (setting [7]), 39%; in experiment [2] (setting [8]), 100% (active); in experiment [2] (at 50.0 µM), 65.3%. In addition, the growth inhibition in experiment [3] (setting [7]) is 57%; in experiment [3] (setting [8]) it was 99% (active); in experiment [3] (at 50.0 µM), 91.3% (active); in experiment [4] (setting [7]), 7%; in experiment [4] (setting [8]) it was 99% (active); in experiment [4] (at 50.0 µM), 78.1% (active). Further, the growth inhibition was 11% in experiment [5] (setting [7]); 99% (active) in experiment [5] (setting [8]); 86.7% (active) in experiment [5] (at 50.0 µM); 57% in experiment [6] (setting [7]); 99% (active) in experiment [6] (setting [8]); 93.7% (active) in experiment [6] (at 50.0 µM).

Consider `CC(C)CCOc1ccc(/C=C\C(=O)O)cc1`, for which the growth inhibition in experiment [1] (setting [7]) is 3%; in experiment [1] (setting [8]), 30%; in experiment [1] (at 50.0 µM), 61.1%; in experiment [2] (setting [7]), -2%; in experiment [2] (setting [8]), 41%; in experiment [2] (at 50.0 µM), 81.5% (active). The growth inhibition is -3% in experiment [3] (setting [7]); 38% in experiment [3] (setting [8]); 30.1% in experiment [3] (at 50.0 µM); -1% in experiment [4] (setting [7]); 87% (active) in experiment [4] (setting [8]); 93.9% (active) in experiment [4] (at 50.0 µM). For the same compound, the growth inhibition in experiment [5] (setting [7]) was 1%; in experiment [5] (setting [8]), 54%; in experiment [5] (at 50.0 µM), 71% (active); in experiment [6] (setting [7]) it was 6%; in experiment [6] (setting [8]), 43%; in experiment [6] (at 50.0 µM), 75% (active).

With `O=C1C(Cl)=C(Cl)C(=O)c2cc(Cl)c(Cl)cc21`, the growth inhibition was 82% (active) in experiment [1] (setting [7]); 99% (active) in experiment [1] (setting [8]); 83.9% (active) in experiment [1] (at 50.0 µM); 89% (active) in experiment [2] (setting [7]); 99% (active) in experiment [2] (setting [8]); 84% (active) in experiment [2] (at 50.0 µM). Further, the growth inhibition in experiment [3] (setting [7]) was 65%; in experiment [3] (setting [8]) it was 99% (active); in experiment [3] (at 50.0 µM) it was 97.1% (active); in experiment [4] (setting [7]) it was 86% (active); in experiment [4] (setting [8]), 97% (active); in experiment [4] (at 50.0 µM), 88.2% (active). The growth inhibition was 98% (active) in experiment [5] (setting [7]); 98% (active) in experiment [5] (setting [8]); 93.5% (active) in experiment [5] (at 50.0 µM); 60% in experiment [6] (setting [7]); 97% (active) in experiment [6] (setting [8]); 87.8% (active) in experiment [6] (at 50.0 µM).

For `CCCOCCC#N`, the growth inhibition in experiment [1] (setting [7]) was 8%; in experiment [1] (setting [8]), -2%; in experiment [1] (at 50.0 µM) it was -11.6%; in experiment [2] (setting [7]) it was 5%; in experiment [2] (setting [8]), 0%; in experiment [2] (at 50.0 µM) it was 7.45%. The growth inhibition in experiment [3] (setting [7]) is -6%; in experiment [3] (setting [8]), 1%; in experiment [3] (at 50.0 µM), -8.1%; in experiment [4] (setting [7]), 5%; in experiment [4] (setting [8]) it was -2%; in experiment [4] (at 50.0 µM), 40.9%. Also, the growth inhibition in experiment [5] (setting [7]) was 7%; in experiment [5] (setting [8]), 13%; in experiment [5] (at 50.0 µM), -1.65%; in experiment [6] (setting [7]), 7%; in experiment [6] (setting [8]), -1%; in experiment [6] (at 50.0 µM), -17.9%.

With `Cc1nn(C(=S)S)c(C)c1N=Nc1cccc(F)c1`, the growth inhibition was 15% in experiment [1] (setting [7]); 29% in experiment [1] (setting [8]); 88.2% (active) in experiment [1] (at 50.0 µM); -1% in experiment [2] (setting [7]); 18% in experiment [2] (setting [8]); 46.1% in experiment [2] (at 50.0 µM). The growth inhibition in experiment [3] (setting [7]) was 5%; in experiment [3] (setting [8]), -1%; in experiment [3] (at 50.0 µM) it was 88.6% (active); in experiment [4] (setting [7]), 1%; in experiment [4] (setting [8]), 5%; in experiment [4] (at 50.0 µM) it was 24.4%. The growth inhibition was -1% in experiment [5] (setting [7]); 7% in experiment [5] (setting [8]); 72.5% (active) in experiment [5] (at 50.0 µM); -1% in experiment [6] (setting [7]); 21% in experiment [6] (setting [8]); 90% (active) in experiment [6] (at 50.0 µM).

Take `CC(CC(C#CCN(C)C)N(C)C)CC(C)(C)C` (stereo not given): the growth inhibition was 22% in experiment [1] (setting [7]); -9% in experiment [1] (setting [8]); -5.3% in experiment [1] (at 50.0 µM); 1% in experiment [2] (setting [7]); -10% in experiment [2] (setting [8]); 15.6% in experiment [2] (at 50.0 µM). The growth inhibition is 3% in experiment [3] (setting [7]); 5% in experiment [3] (setting [8]); 13.3% in experiment [3] (at 50.0 µM); 1% in experiment [4] (setting [7]); 24% in experiment [4] (setting [8]); -7.5% in experiment [4] (at 50.0 µM). For the same compound, the growth inhibition was 7% in experiment [5] (setting [7]); 14% in experiment [5] (setting [8]); 41.1% in experiment [5] (at 50.0 µM); 6% in experiment [6] (setting [7]); -5% in experiment [6] (setting [8]); 38.6% in experiment [6] (at 50.0 µM).

As to `CCCCC#C[I+]c1ccccc1`, the growth inhibition in experiment [1] (setting [7]) was 66%; in experiment [1] (setting [8]) it was 66%; in experiment [1] (at 50.0 µM), 90.5% (active); in experiment [2] (setting [7]), 46%; in experiment [2] (setting [8]), 46%; in experiment [2] (at 50.0 µM), 93% (active). For the same compound, the growth inhibition is 54% in experiment [3] (setting [7]); 54% in experiment [3] (setting [8]); 93.2% (active) in experiment [3] (at 50.0 µM); 58% in experiment [4] (setting [7]); 58% in experiment [4] (setting [8]); 91.2% (active) in experiment [4] (at 50.0 µM). In addition, the growth inhibition in experiment [5] (setting [7]) is 32%; in experiment [5] (setting [8]) it was 32%; in experiment [5] (at 50.0 µM), 87.5% (active); in experiment [6] (setting [7]) it was 65%; in experiment [6] (setting [8]), 65%; in experiment [6] (at 50.0 µM), 89.3% (active).

With `O=C1C=CC(=O)N1c1ccc(Cl)cc1`, the growth inhibition in experiment [1] (setting [7]) is 79% (active); in experiment [1] (setting [8]) it was 97% (active); in experiment [1] (at 50.0 µM), 91.6% (active); in experiment [2] (setting [7]) it was 79% (active); in experiment [2] (setting [8]) it was 99% (active); in experiment [2] (at 50.0 µM) it was 93.1% (active). The growth inhibition in experiment [3] (setting [7]) was 95% (active); in experiment [3] (setting [8]), 100% (active); in experiment [3] (at 50.0 µM) it was 92.8% (active); in experiment [4] (setting [7]) it was 54%; in experiment [4] (setting [8]) it was 101% (active); in experiment [4] (at 50.0 µM) it was 84.8% (active). Further, the growth inhibition in experiment [5] (setting [7]) was 101% (active); in experiment [5] (setting [8]) it was 100% (active); in experiment [5] (at 50.0 µM), 92.1% (active); in experiment [6] (setting [7]) it was 80% (active); in experiment [6] (setting [8]), 99% (active); in experiment [6] (at 50.0 µM), 92% (active).
